Records with an inconclusive call do not appear. The source made the active and inactive calls. Calls follow the shape of the dose curve; as a rule, active = well fitted curve in the direction sought with a large enough effect; inconclusive = small, poorly fitted or top-dose-only effect, or another doubt; inactive = no such curve, though single readings can be large; an effect the other way counts as inactive or inconclusive.
How the values were obtained:
[1] = NS1 protein of Zika virus - qHTS assay to identify small molecule inhibitors in human HEK 293 cells (AID 1347053);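 also: series mostly up to about 46 µM; plate controls were infected untreated cells for no effect and uninfected cells for full effect; nearly all actives have a fitted effect of over 55% in size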
How it was run: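 Compound-treated (1 h pre-infection) HEK 293 cells infected with ZIKV MR766, MOI = 0.5; after 24 h at 37 C, NS1 read by TR-FRET; data normalized to uninfected and infected controls.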

[2] = qHTS of pediatric cancer cell lines to identify multiple opportunities for drug repurposing: Primary screen for TC32 cells (AID 1347089); also: % is scaled to controls: 0 for no effect and ±100 for the full control effect; nearly all actives have a fitted effect of over 60% in size
How it was run: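 qHTS, TC32, 48 h drug treatment, CellTiter-Glo luminescence as a proxy for metabolically active cells; primary top concentration 46 µM (MIPE 11-pt, NPC 8-pt); confirmatory 11-pt.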

[3] = qHTS of pediatric cancer cell lines to identify multiple opportunities for drug repurposing: Primary screen for DAOY cells (AID 1347090);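 also: series mostly up to about 46 µM; plate controls were DMSO for no effect and bortezomib for full effect; nearly all actives have a fitted effect of over 55% in size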
How it was run: (§1)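 Cell viability, CellTiter-Glo luminescence; 500-1,000 cells/well, 8- or 11-point titration, 48 h compound exposure at 37 degrees C, 5% CO2. Controls: DMSO neutral, bortezomib 2.3 µM final as positive.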

[4] = qHTS of pediatric cancer cell lines to identify multiple opportunities for drug repurposing: Primary screen for SJ-GBM2 cells (AID 1347091);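 also: plate controls were DMSO neutral control for no effect and bortezomib for full effect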
How it was run: as §1

[5] = qHTS of pediatric cancer cell lines to identify multiple opportunities for drug repurposing: Primary screen for A673 cells (AID 1347092); also: % is scaled to controls: 0 for no effect and ±100 for the full control effect; nearly all actives have a fitted effect of over 45% in size
How it was run: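 Luminescence from CellTiter-Glo, taken after 15 min at room temperature, served as the proxy for metabolically active cells following 48 h treatment. Both potency and efficacy were taken from curves fitted to the titration data.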

[6] = qHTS of pediatric cancer cell lines to identify multiple opportunities for drug repurposing: Primary screen for SK-N-MC cells (AID 1347093);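 also: series mostly up to about 46 µM; plate controls were DMSO neutral control for no effect and bortezomib for full effect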
How it was run: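 Metabolically active cells were quantified by ATP-dependent luminescence (CellTiter-Glo, 15 min at room temperature) following 48 h treatment. Cells had been plated at 500-1,000 per well and settled for 5 h beforehand.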

[7] = qHTS of pediatric cancer cell lines to identify multiple opportunities for drug repurposing: Primary screen for BT-37 cells (AID 1347094);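 also: series mostly up to about 57 µM; plate controls were DMSO for no effect and bortezomib for full effect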
How it was run: (§2)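 Primary screen of approved and investigational compounds on cells in growth media at 37 degrees C, 5% CO2. MIPE set at 11-point and NPC set at 8-point dilutions; viability scored by ATP-based luminescence at 48 hours.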

[8] = qHTS of pediatric cancer cell lines to identify multiple opportunities for drug repurposing: Primary screen for NB-EBc1 cells (AID 1347095);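 also: plate controls were DMSO neutral control for no effect and bortezomib for full effect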
How it was run: as §2

[9] = qHTS of pediatric cancer cell lines to identify multiple opportunities for drug repurposing: Primary screen for U-2 OS cells (AID 1347096);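 also: plate controls were DMSO wells for no effect and bortezomib positive control wells for full effect; nearly all actives have a fitted effect of over 50% in size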
How it was run: (§3)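 Cells (500-1,000/well) rested 5 h, then received compounds for 48 h; metabolically active cells were measured by CellTiter-Glo luminescence. Final concentrations spanned up to 46 µM (MIPE, 11-point) or 0.59 nM-46 µM (NPC, 8-point) in primary screens, 11-point in follow-ups.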

[10] = qHTS of pediatric cancer cell lines to identify multiple opportunities for drug repurposing: Primary screen for Saos-2 cells (AID 1347097); also: % is scaled to controls: 0 for no effect and ±100 for the full control effect; nearly all actives have a fitted effect of over 40% in size
How it was run: as §2

[11] = qHTS of pediatric cancer cell lines to identify multiple opportunities for drug repurposing: Primary screen for SK-N-SH cells (AID 1347098); also: % is scaled to controls: 0 for no effect and ±100 for the full control effect; nearly all actives have a fitted effect of over 65% in size
How it was run: as §3

[12] = qHTS of pediatric cancer cell lines to identify multiple opportunities for drug repurposing: Primary screen for NB1643 cells (AID 1347099);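 also: plate controls were DMSO neutral control for no effect and bortezomib positive control for full effect; nearly all actives have a fitted effect of over 50% in size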
How it was run: as §2

[13] = qHTS of pediatric cancer cell lines to identify multiple opportunities for drug repurposing: Primary screen for LAN-5 cells (AID 1347100);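 also: plate controls were DMSO neutral control for no effect and bortezomib positive control for full effect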
How it was run: as §3

[14] = qHTS of pediatric cancer cell lines to identify multiple opportunities for drug repurposing: Primary screen for BT-12 cells (AID 1347101);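 also: plate controls were DMSO for no effect and bortezomib positive control for full effect; nearly all actives have a fitted effect of over 25% in size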
How it was run: as §3

[15] = qHTS of pediatric cancer cell lines to identify multiple opportunities for drug repurposing: Primary screen for Rh18 cells (AID 1347102); also: % is scaled to controls: 0 for no effect and ±100 for the full control effect; nearly all actives have a fitted effect of over 65% in size
How it was run: as §3

[16] = qHTS of pediatric cancer cell lines to identify multiple opportunities for drug repurposing: Primary screen for OHS-50 cells (AID 1347103);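 also: plate controls were DMSO neutral control for no effect and bortezomib positive control for full effect; nearly all actives have a fitted effect of over 40% in size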
How it was run: as §3

CCN(CC)CC(=O)Oc1ccc(NC(C)=O)cc1
inactive: Potency [1] | Potency [2] | Potency [3] | Potency [4] | Potency [5] | Potency [6] | Potency [7] | Potency [8] | Potency [9] | Potency [10] | Potency [11] | Potency [12] | Potency [13] | Potency [14] | Potency [15] | Potency [16]

CC(=O)N(CC(O)CO)c1c(I)c(C(=O)NCCO)c(I)c(C(=O)NCC(O)CO)c1I (configuration not stated)
inactive: Potency [1] | Potency [2] | Potency [3] | Potency [4] | Potency [5] | Potency [6] | Potency [7] | Potency [8] | Potency [9] | Potency [10] | Potency [11] | Potency [12] | Potency [13] | Potency [14] | Potency [15] | Potency [16]

CC(=O)OCC(=O)Nc1cc(C#N)cc(NC(=O)COC(C)=O)c1Cl
inactive: Potency [1] | Potency [2] | Potency [3] | Potency [4] | Potency [5] | Potency [6] | Potency [7] | Potency [8] | Potency [9] | Potency [10] | Potency [11] | Potency [12] | Potency [13] | Potency [14] | Potency [15] | Potency [16]

CCCCC(O)/C=C(C)/C=C/C=C/C(=O)N1CCCC1=O (configuration not stated)
inactive: Potency [1] | Potency [2] | Potency [3] | Potency [4] | Potency [5] | Potency [6] | Potency [7] | Potency [8] | Potency [9] | Potency [10] | Potency [11] | Potency [12] | Potency [13] | Potency [14] | Potency [15] | Potency [16]

Cc1c(F)cc2c(=O)c(C(=O)O)cn3c2c1CCC3C (configuration not stated)
inactive: Potency [1] | Potency [2] | Potency [3] | Potency [4] | Potency [5] | Potency [6] | Potency [7] | Potency [8] | Potency [9] | Potency [10] | Potency [11] | Potency [12] | Potency [13] | Potency [14] | Potency [15] | Potency [16]

NCC[C@H](O)C(=O)N[C@@H]1C[C@H](N)[C@@H](O[C@H]2O[C@H](CN)[C@@H](O)[C@H](O)[C@@H]2O)[C@H](O)[C@@H]1O[C@H]1O[C@H](CO)[C@@H](O)[C@H](N)[C@@H]1O
inactive: activity change, negative = inhibition [1] -0.409% [at 0.593 µM] | activity change, negative = cytotoxic [2] 10.2% [at 0.594 µM] | activity change, negative = cytotoxic [3] 11.4% [at 0.597 µM] | activity change, negative = cytotoxic [4] 26.2% [at 0.597 µM] | activity change, negative = cytotoxic [5] -3.3% [at 0.597 µM] | activity change, negative = cytotoxic [6] -10.7% [at 0.597 µM] | activity change, negative = cytotoxic [7] 11.5% [at 0.745 µM] | activity change, negative = cytotoxic [8] 17.9% [at 0.597 µM] | activity change, negative = cytotoxic [9] 14.2% [at 0.597 µM] | activity change, negative = cytotoxic [10] 9.12% [at 0.597 µM] | activity change, negative = cytotoxic [11] -13.1% [at 0.741 µM] | activity change, negative = cytotoxic [12] 2.83% [at 0.597 µM] | activity change, negative = cytotoxic [13] 0.172% [at 0.597 µM] | activity change, negative = cytotoxic [14] 5.54% [at 0.745 µM] | activity change, negative = cytotoxic [15] 1.72% [at 0.597 µM] | activity change, negative = cytotoxic [16] 17.5% [at 0.73 µM]

Nc1ncnc2c1ncn2Cc1c(F)cccc1Cl
inactive: Potency [1] | Potency [2] | Potency [3] | Potency [4] | Potency [5] | Potency [6] | Potency [7] | Potency [8] | Potency [9] | Potency [10] | Potency [11] | Potency [12] | Potency [13] | Potency [14] | Potency [15] | Potency [16]

COc1ccccc1OCC1CNC(=O)O1 (configuration not stated)
inactive: Potency [1] | Potency [2] | Potency [3] | Potency [4] | Potency [5] | Potency [6] | Potency [7] | Potency [8] | Potency [9] | Potency [10] | Potency [11] | Potency [12] | Potency [13] | Potency [14] | Potency [15] | Potency [16]

O=C(C1CCCCC1)N1CC(=O)N2CCCc3ccccc3C2C1 (configuration not stated)
inactive: Potency [1] | Potency [2] | Potency [3] | Potency [4] | Potency [5] | Potency [6] | Potency [7] | Potency [8] | Potency [9] | Potency [10] | Potency [11] | Potency [12] | Potency [13] | Potency [14] | Potency [15] | Potency [16]

CC1(C)OC(=O)Nc2ccc(Br)cc21
inactive: Potency [1] | Potency [2] | Potency [3] | Potency [4] | Potency [5] | Potency [6] | Potency [7] | Potency [8] | Potency [9] | Potency [10] | Potency [11] | Potency [12] | Potency [13] | Potency [14] | Potency [15] | Potency [16]

CC(C)=CCC/C(C)=C/CC/C(C)=C/CCC(=O)OC/C=C(\C)CCC=C(C)C
inactive: Potency [1] | Potency [2] | Potency [3] | Potency [4] | Potency [5] | Potency [6] | Potency [7] | Potency [8] | Potency [9] | Potency [10] | Potency [11] | Potency [12] | Potency [13] | Potency [14] | Potency [15] | Potency [16]

CN1Cc2cc(C(=O)N3CCC(C4CCNCC4)CC3)ccc2N[C@@H](CC(=O)O)C1=O
inactive: Potency [1] | Potency [2] | Potency [3] | Potency [4] | Potency [5] | Potency [6] | Potency [7] | Potency [8] | Potency [9] | Potency [10] | Potency [11] | Potency [12] | Potency [13] | Potency [14] | Potency [15] | Potency [16]

COc1ccc(CCC(C)=O)cc1
inactive: Potency [1] | Potency [2] | Potency [3] | Potency [4] | Potency [5] | Potency [6] | Potency [7] | Potency [8] | Potency [9] | Potency [10] | Potency [11] | Potency [12] | Potency [13] | Potency [14] | Potency [15] | Potency [16]

CN1CC(=O)N2[C@H](c3ccc4c(c3)OCO4)c3[nH]c4ccccc4c3C[C@@H]2C1=O
inactive: Potency [1] | Potency [2] | Potency [3] | Potency [4] | Potency [5] | Potency [6] | Potency [7] | Potency [8] | Potency [9] | Potency [10] | Potency [11] | Potency [12] | Potency [13] | Potency [14] | Potency [15] | Potency [16]

CCCCCC1Nc2cc(C(F)(F)F)c(S(N)(=O)=O)cc2S(=O)(=O)N1 (configuration not stated)
inactive: Potency [1] | Potency [2] | Potency [3] | Potency [4] | Potency [5] | Potency [6] | Potency [7] | Potency [8] | Potency [9] | Potency [10] | Potency [11] | Potency [12] | Potency [13] | Potency [14] | Potency [15] | Potency [16]

Cc1coc2ccccc2c1=O
inactive: Potency [1] | Potency [2] | Potency [3] | Potency [4] | Potency [5] | Potency [6] | Potency [7] | Potency [8] | Potency [9] | Potency [10] | Potency [11] | Potency [12] | Potency [13] | Potency [14] | Potency [15] | Potency [16]

CC(C(=O)O)c1ccc(/C=C2\CCCCC2=O)cc1 (configuration not stated)
inactive: Potency [1] | Potency [2] | Potency [3] | Potency [4] | Potency [5] | Potency [6] | Potency [7] | Potency [8] | Potency [9] | Potency [10] | Potency [11] | Potency [12] | Potency [13] | Potency [14] | Potency [15] | Potency [16]

CC(NN)c1ccccc1 (configuration not stated)
inactive: Potency [1] | Potency [2] | Potency [3] | Potency [4] | Potency [5] | Potency [6] | Potency [7] | Potency [8] | Potency [9] | Potency [10] | Potency [11] | Potency [12] | Potency [13] | Potency [14] | Potency [15] | Potency [16]

O=C(O)[C@H](O)[C@@H](O)[C@H](O[C@@H]1O[C@H](CO)[C@H](O)[C@H](O)[C@H]1O)[C@H](O)CO
inactive: Potency [1] | Potency [2] | Potency [3] | Potency [4] | Potency [5] | Potency [6] | Potency [7] | Potency [8] | Potency [9] | Potency [10] | Potency [11] | Potency [12] | Potency [13] | Potency [14] | Potency [15] | Potency [16]

Cc1oc(=O)oc1COC(=O)[C@@H]1N2C(=O)[C@@H](NC(=O)[C@H](N)c3ccccc3)[C@H]2SC1(C)C
inactive: Potency [1] | Potency [2] | Potency [3] | Potency [4] | Potency [5] | Potency [6] | Potency [7] | Potency [8] | Potency [9] | Potency [10] | Potency [11] | Potency [12] | Potency [13] | Potency [14] | Potency [15] | Potency [16]

CCN1CCN(C(=O)N[C@@H](C(=O)N[C@@H]2C(=O)N3[C@@H]2SC(C)(C)[C@H]3C(=O)O)c2ccccc2)C(=O)C1=O
inactive: Potency [1] | Potency [2] | Potency [3] | Potency [4] | Potency [5] | Potency [6] | Potency [7] | Potency [8] | Potency [9] | Potency [10] | Potency [11] | Potency [12] | Potency [13] | Potency [14] | Potency [15] | Potency [16]

COc1cc(NS(=O)(=O)c2ccc(N)cc2)nc(C)n1
inactive: Potency [1] | Potency [2] | Potency [3] | Potency [4] | Potency [5] | Potency [6] | Potency [7] | Potency [8] | Potency [9] | Potency [10] | Potency [11] | Potency [12] | Potency [13] | Potency [14] | Potency [15] | Potency [16]
